Calls of active or inactive are those of the source. Rule for the calls: active = hit-call score of the fitted dose curve at least 0.9, where 1 is the maximum; inactive = score below 0.9.
target: human KDR (VEGFR2) Receptor Tyrosine Kinase, KDR (gene 3791) (UniProt P35968); assay: ERF_FR_ENZ_hKDR: Eurofins (ERF) Enzymatic Radiometric [Km ATP] KinaseProfiler LeadHunter Assay for human KDR (VEGFR2) Receptor Tyrosine Kinase
Protocol: ERF_FR_ENZ_hKDR is a biochemical, single-readout assay that uses extracted gene-proteins in a cell-free assay. Measurements were taken 1 hour after chemical dosing in a 96-well plate. See KDR (VEGFR2) Human RTK Kinase Enzymatic LANCE Assay [Km ATP], Cerep.ERF_FR_ENZ_hKDR is an assay component calculated from the ERF_FR_ENZ_hKDR assay. It is designed to measure enzyme activity using a type of enzyme reporter as detected by fluorescence intensity with LANCE technology.Data from the assay component ERF_FR_ENZ_hKDR was analyzed at the assay endpoint, ERF_FR_ENZ_hKDR, in the positive analysis fitting direction relative to DMSO as the negative control and baseline of activity. Using a type of enzyme reporter, loss-of-signal activity can be used to understand changes in enzymatic activity as they relate to gene KDR. To generalize the intended target to other relatable targets, this assay endpoint is annotated to the kinase intended target family, where the subfamily is receptor tyrosine kinase.
KDR (h) is incubated with 8 mM MOPS pH 7.0, 0.2 mM EDTA, 0.33 mg/mL myelin basic protein, 10 mM MgAcetate and [gamma-33P]-ATP (specific activity and concentration as required). The reaction is initiated by the addition of the Mg/ATP mix. After incubation for 40 minutes at room temperature, the reaction is stopped by the addition of phosphoric acid to a concentration of 0.5%. […]

Sequence of human KDR (VEGFR2) Receptor Tyrosine Kinase, KDR (gene 3791) (P35968 whole entry, looked up): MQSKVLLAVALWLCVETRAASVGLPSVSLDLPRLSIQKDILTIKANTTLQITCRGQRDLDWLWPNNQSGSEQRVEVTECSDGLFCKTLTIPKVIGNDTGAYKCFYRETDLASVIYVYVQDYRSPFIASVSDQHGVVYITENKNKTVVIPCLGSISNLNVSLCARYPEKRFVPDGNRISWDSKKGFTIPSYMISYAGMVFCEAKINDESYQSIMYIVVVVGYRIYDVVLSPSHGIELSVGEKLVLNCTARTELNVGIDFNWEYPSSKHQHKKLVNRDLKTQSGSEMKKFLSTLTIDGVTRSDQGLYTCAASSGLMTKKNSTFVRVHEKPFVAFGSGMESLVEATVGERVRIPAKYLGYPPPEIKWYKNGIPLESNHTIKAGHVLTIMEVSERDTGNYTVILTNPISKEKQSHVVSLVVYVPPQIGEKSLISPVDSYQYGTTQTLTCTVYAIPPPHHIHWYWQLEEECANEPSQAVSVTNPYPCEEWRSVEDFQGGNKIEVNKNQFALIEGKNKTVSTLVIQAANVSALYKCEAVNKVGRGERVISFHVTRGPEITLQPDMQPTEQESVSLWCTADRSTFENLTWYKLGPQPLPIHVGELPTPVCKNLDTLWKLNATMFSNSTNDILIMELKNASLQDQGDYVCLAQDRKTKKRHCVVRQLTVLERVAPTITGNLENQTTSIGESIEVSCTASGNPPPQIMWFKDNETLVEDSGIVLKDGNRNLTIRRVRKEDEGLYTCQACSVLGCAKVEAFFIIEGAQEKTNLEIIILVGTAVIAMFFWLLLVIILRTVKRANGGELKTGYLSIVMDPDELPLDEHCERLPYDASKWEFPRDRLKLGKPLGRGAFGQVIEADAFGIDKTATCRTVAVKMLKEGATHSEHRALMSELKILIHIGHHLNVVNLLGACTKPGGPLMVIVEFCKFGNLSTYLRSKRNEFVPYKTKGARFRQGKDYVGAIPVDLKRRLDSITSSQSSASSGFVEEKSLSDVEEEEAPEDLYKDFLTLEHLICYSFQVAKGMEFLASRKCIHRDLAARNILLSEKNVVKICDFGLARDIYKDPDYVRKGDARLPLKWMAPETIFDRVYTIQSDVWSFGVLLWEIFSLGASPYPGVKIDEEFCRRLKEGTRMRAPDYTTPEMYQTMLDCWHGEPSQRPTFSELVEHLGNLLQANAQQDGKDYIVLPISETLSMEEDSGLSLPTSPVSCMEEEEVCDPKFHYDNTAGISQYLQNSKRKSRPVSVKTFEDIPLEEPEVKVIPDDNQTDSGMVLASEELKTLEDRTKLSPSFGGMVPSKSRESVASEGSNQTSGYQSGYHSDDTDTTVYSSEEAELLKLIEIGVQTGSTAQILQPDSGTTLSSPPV

| SMILES | AC50 |
| --- | --- |
| O=C(/C=C/c1ccc(O)cc1)CC(=O)/C=C/c1ccc(O)cc1 | 2.39 µM (active) |

— PubChem BioAssay AID2284100 (EPA ToxCast)
